Experimental findings from PubChem BioAssay (NCATS) are described below.

Test [1] addresses Aldehyde dehydrogenase, mitochondrial (Homo sapiens) (UniProt P05091). Briefly: qHTS for Inhibitors of the Aldehyde Dehydrogenase Family (ALDH2) Primary screen (AID 2061308).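 Also: plate controls were vehicle for no effect and reference inhibitor for full effect; nearly all actives have a fitted effect of over 55% in size.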 For orientation: qHTS replaces the single test concentration by a dilution series.
The target in test [2] is Retinaldehyde dehydrogenase 3 (Homo sapiens) (UniProt P47895). In words: qHTS for Inhibitors of the Aldehyde Dehydrogenase Family (ALDH1A3) Primary screen (AID 2061315).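 Also: plate controls were DMSO vehicle for no effect and reference inhibitor for full effect.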
Test [3] in a line: BET inhibitor-based combinations targeting novel dependencies in MECOM-rearranged (r) AML: SET-2 cell line (AID 2202231). Also: nearly all actives have a fitted effect of over 35% in size. Also: potency is read from the fitted curve at half-maximal effect.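 As to viability: plate controls were DMSO treated cells for no effect and wells without cells for full effect.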 As to conditions: SET-2 AML cells viability, CellTiter-Glo luminescence, 48 h; viability: stronger effect = lower value, concentration not given here. The method in brief: (§1)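 Each compound was tested at eleven concentrations on cells seeded at 500/well. After two days' incubation, ATP-based luminescence reported viability; responses relative to DMSO and blank wells yielded AUC and cell-line-centred Z-AUC.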

Test [4] is described as follows: BET inhibitor-based combinations targeting novel dependencies in MECOM-rearranged (r) AML: OCI-AML3 cell line (AID 2202232). Also: nearly all actives have a fitted effect of over 35% in size. Also: potency is read from the fitted curve at half-maximal effect.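 As to viability (% of control): series mostly up to about 46 µM; plate controls were DMSO vehicle wells for no effect and wells without cells for full effect.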 As to conditions: Potency: OCI-AML3 viability. The method in brief:
as §1

The nature of test [5]: BET inhibitor-based combinations targeting novel dependencies in MECOM-rearranged (r) AML: HNT-34 cell line (AID 2202234). Also: nearly all actives have a fitted effect of over 35% in size. Also: potency is read from the fitted curve at half-maximal effect.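 As to viability (% of control): plate controls were vehicle wells for no effect and cell-free wells for full effect.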 A digest of the protocol: (§2)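 First, 500 cells per well were seeded; next, drugs were pinned as 11-point doses; then plates sat 48 hr in the incubator; finally CellTiter-Glo was added and luminescence read, with AUC and Z-AUC computed.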
Test [6] can be described thus: BET inhibitor-based combinations targeting novel dependencies in MECOM-rearranged (r) AML: UCSD-AML1 cell line (AID 2202235). Also: nearly all actives have a fitted effect of over 40% in size. Also: potency is read from the fitted curve at half-maximal effect.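 As to viability (% of control): series mostly up to about 46 µM; plate controls were DMSO vehicle wells for no effect and blank wells for full effect.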 A digest of the protocol: as §2
Test [7] can be described thus: BET inhibitor-based combinations targeting novel dependencies in MECOM-rearranged (r) AML: AML-191 cell line (AID 2202236; also: nearly all actives have a fitted effect of over 35% in size; also: potency is read from the fitted curve at half-maximal effect;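 as to viability (% of control): plate controls were vehicle wells for no effect and wells without cells for full effect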). A digest of the protocol: as §1
A short description of test [8]: BET inhibitor-based combinations targeting novel dependencies in MECOM-rearranged (r) AML: AML-194 cell line (AID 2202237; also: nearly all actives have a fitted effect of over 40% in size; also: potency is read from the fitted curve at half-maximal effect;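 as to viability (% of control): plate controls were vehicle wells for no effect and wells without cells for full effect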). A digest of the protocol: as §1
The nature of test [9]: BET inhibitor-based combinations targeting novel dependencies in MECOM-rearranged (r) AML: MV-4-11 cell line (AID 2202233). Also: nearly all actives have a fitted effect of over 45% in size. Also: potency is read from the fitted curve at half-maximal effect.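 As to viability, % of control: plate controls were DMSO for no effect and blank wells for full effect.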 The method in brief:
as §2

Each structure is given as a SMILES string. Records with an inconclusive call do not appear. Values without a mark were called inactive. Active and inactive are the calls of the source. Calls follow the shape of the dose curve; as a rule, active = well fitted curve in the direction sought with a large enough effect; inconclusive = small, poorly fitted or top-dose-only effect, or another doubt; inactive = no such curve, though single readings can be large; an effect the other way counts as inactive or inconclusive.

Regarding `CCCCc1ccc(NS(=O)(=O)c2ccc(C)c(C(=O)N3CCN(c4cccc(C)c4C)CC3)c2)cc1`, the Potency entry in [1], in [2], in test [4], in [5], in test [6] and in [7] was “inactive” each time. For the same molecule, the viability (usually a read-out of living cells in per cent, often relative to untreated cells) in test [3] is 94.4%.
As to `CNc1nc(C)nc(N[C@H]2CCC[C@@H](C(=O)NCc3ccc(C#N)cc3C(F)(F)F)C2)n1`, the Potency result in [1], in test [2], in test [4], in [5], in test [6] and in test [7] was “inactive” each time. In addition, in test [8], the Potency entry is “inactive”. Moreover, the viability in test [3] was 108%.
Take `CCOc1cc(C(=O)N2CCC(N3CCN(C)CC3)CC2)ccc1Nc1ncc2c(n1)N(C1CCCC1)c1ccccc1C(=O)N2C`: the Potency entry in test [1] and in test [2] was “inactive” each time. The Potency in [3] was 14.8 µM (active); in test [4] it was 3.32 µM (active); in [9] it was 1.66 µM (active); in test [5] it was 13.2 µM (active); in test [6], 5.25 µM (active); in [8], 8.33 µM (active).
Take `C=C1CCC(OC(C)=O)C2(C)CC3OC(=O)C(C)=C3CC12` (centres undefined): the Potency entry in test [1] and in test [2] was “inactive” each time.
In the case of `CNC(=O)c1ccc2cc(C3(O)CCn4cncc43)ccc2c1` (centres undefined), the Potency result in test [1], in test [2], in [4], in test [6], in [7] and in test [8] was “inactive” throughout. The viability in [3] is 115%.
For `C=C1CCC2C(C)(C)CC(O)CC2(C)C1CCC(C)CC(=O)O` (centres undefined), the Potency entry in [1] and in test [2] was “inactive” each time.
For the molecule `CN1c2ccccc2C(=O)N2CCc3c([nH]c4ccccc34)C21` (centres undefined), the Potency entry in test [1] and in test [2] was “inactive” in each case. Further, the Potency was 5.25 µM (active) in [3]; 2.95 µM (active) in test [4]; 3.32 µM (active) in test [9]; 1.86 µM (active) in test [5]; 1.32 µM (active) in test [7]; 1.32 µM (active) in [8].
With `CCC(C)C(=O)OC1CC(C)C=C2C=CC(C)C(CCC(O)CC(O)CC(=O)O)C21` (centres undefined), the Potency entry in test [1] and in test [2] was “inactive” each time.
Consider `COc1c(C)cc(NC(=O)c2nn(Cc3ccc(F)cc3)c3c2CN(C(=O)c2ccc[nH]2)C[C@]3(C)C(N)=O)cc1C`, for which the Potency result in test [1] and in test [2] was “inactive” each time. In addition, the viability in [3] is 118%. Also, the viability (% of control) in test [4] was 113% [at 8.46 µM]; in [5], 105% [at 8.46 µM]; in [8], 108% [at 8.46 µM]. Further, in test [9], the viability, % of control is 114% [at 8.46 µM].
In the case of `COc1cc(Nc2ncc3c(n2)-c2ccc(Cl)cc2C(c2c(F)cccc2OC)=NC3)ccc1C(=O)O`, the Potency result in [1] and in test [2] was “inactive” in each case. Besides, the Potency in test [9] is 0.0833 µM (active); in test [5] it was 1.18 µM (active); in test [6], 0.059 µM (active).
Regarding `CC(C)[C@H](CO)Nc1nc(Nc2ccc(C(=O)O)c(Cl)c2)c2ncn(C(C)C)c2n1`, the Potency result in test [1], in test [2], in test [4], in test [5], in test [6] and in test [7] was “inactive” throughout. Moreover, the viability in [3] is 109%.
Consider `C=C1CCC2C(C)(C)CCC[C@]2(C)[C@H]1CC/C(C)=C/C(=O)O` (some centres undefined), for which the Potency result in test [1] and in [2] was “inactive” in each case.
Regarding `CC1CCN(c2cc(N3CCN(C)CC3)ccc2NC(=O)c2cc(C#N)c[nH]2)CC1`, the Potency result in test [1] and in test [2] was “inactive” in each case. In addition, in [3], the viability is 116%. The Potency was 20.9 µM (active) in test [4]; 8.33 µM (active) in test [9]; 26.3 µM (active) in test [5]; 20.9 µM (active) in [6]; 20.9 µM (active) in test [7]; 23.5 µM (active) in test [8].
For `O=C([C@@H](Cc1cccc(C(F)(F)F)c1)NS(=O)(=O)c1cc(F)c2c(c1)CCNC2)N1CCCC1`, the Potency result in [1], in [2], in test [6], in test [7] and in test [8] was “inactive” throughout. Also, the viability in test [3] was 107%. Besides, the Potency in [4] was 11.8 µM (active).
`CC(C)(C)Sc1c(CC(C)(C)C(=O)O)n(Cc2ccc(Cl)cc2)c2ccc(OCc3ccc4ccccc4n3)cc12`: the Potency result in [1] and in test [2] was “inactive” throughout. Further, the Potency in test [9] and in test [5] was 26.3 µM (active) in each case.
Consider `C=C1C(=O)O[C@@H]2C[C@@H](C)[C@]34C[C@]5(C(=O)O[C@H]6CC(C)=C([C@H](C)CCCO)[C@H](OC(=O)C(C)CC)[C@H]65)[C@@H](C(C)=C3C[C@@H]12)[C@H]4OC(C)=O` (some centres undefined), for which the Potency entry in test [1] and in test [2] was “inactive” each time.
On to `C[C@@H]1C[C@H]2O[C@@H]2/C=C\C=C\C(=O)Cc2c(Cl)c(O)cc(O)c2C(=O)O1`, for which the Potency entry in test [1] and in test [2] was “inactive” in each case.
